Assay results as given in the supplement of paper PMC13380429.
A number with no mark means an inactive call.

system: Vero E6 infected with SARS-CoV-2; experiment: inhibition of SARS-CoV-2 cytopathic effect; higher = more antiviral protection, active = above 15; details: 100 nM; 48 h

Compound	inhibition of SARS-CoV-2 cytopathic effect
C[C@H](Cc1ccc(OCC(=O)O)cc1)NC[C@H](O)c1cccc(Cl)c1	2.24%
COc1cc2ncnc(Sc3nnc(C)s3)c2cc1OC	3.01%
C[C@H](CSC(=O)c1ccccc1)C(=O)N1C[C@@H](Sc2ccccc2)C[C@H]1C(=O)O [zofenopril-calcium]	-3.63%
Cc1ccccc1-c1cc(N2CCN(C)CC2)ncc1N(C)C(=O)C(C)(C)c1cc(C(F)(F)F)cc(C(F)(F)F)c1 [netupitant]	-1.38%
Oc1ccc(O)cc1 [hydroquinone]	1.25%
CN(C)CCN1C(=O)c2cccc3cc(NC(N)=O)cc(c23)C1=O [unbs-5162]	2.53%
CC1(COc2ccc(CC3SC(=O)NC3=O)cc2)CCCCC1 (stereo unspecified) [ciglitazone]	-1.82%
CCN(Cc1ccc(Cl)nc1)/C(=C/[N+](=O)[O-])NC [nitenpyram]	-0.29%
N=C(N)N/N=C/c1c(Cl)cccc1Cl [guanaben-acetate]	-3.74%
CO[C@@H]1[C@H](O)[C@@H](CO)O[C@H]1n1cnc2c(NC3CCCCC3)ncnc21	8.69%
CN1CCC(=C2c3ccccc3CC(=O)c3sccc32)CC1 [ketotifen]	2.53%
CCOC(=O)C1=C[C@@H](OC(CC)CC)[C@H](NC(C)=O)[C@@H](N)C1 [oseltamivir-phosphate]	-4.22%
CCCc1nc(C(C)(C)O)c(C(=O)O)n1Cc1ccc(-c2ccccc2-c2nnn[nH]2)cc1 [olmesartan]	1.17%
O=C1CS[C@@H](c2ccccc2Cl)c2cc(Cl)ccc2N1 (racemic)	-1.47%
COc1cc(/C=C(\C#N)C(N)=O)cc(CSc2nc3ccccc3s2)c1O [tyrphostin-AG-825]	0.69%
COc1cc(C(=O)N2CCC(N3CCN(C)CC3)CC2)ccc1Nc1ncc2c(n1)N(C)c1ccccc1C(=O)N2C	2.57%
O=C1NC(=O)[C@@]2(CCOc3ccc(F)cc32)N1 [sorbinil]	-2.63%
OCCCNc1cc(-c2ccnc(Nc3cccc(Cl)c3)n2)ccn1	1.6%
CN1CCC(CNc2ccc3ncc(-c4cccc(OC(F)(F)F)c4)n3n2)CC1	2.97%

Compound	inhibition of SARS-CoV-2 cytopathic effect
CC1CCC(NC(=O)N(CCCl)N=O)CC1 (stereo unspecified) [semustine]	-3.63%
O=C(NC1CCC1)c1ccc(C#Cc2cccc(F)c2)nc1	-2.31%
O=C(/C=C/c1ccc2c(c1)OCO2)N1CCCCC1 [ilepcimide]	1.04%
COCC(=O)O[C@]1(CCN(C)CCCc2nc3ccccc3[nH]2)CCc2cc(F)ccc2[C@@H]1C(C)C [mibefradil]	-2.5%
CC[N+](C)(CC)CCOC(=O)C(O)(c1ccccc1)C1CCCCC1 (stereo unspecified) [oxyphenonium]	-2.81%
CN1Cc2ccccc2[C@@H]2c3cccc4[nH]cc(c34)C[C@H]21	-1.06%
Cc1ccc(C[N+](C)(C)C)o1 [5-methylfurmethiodide]	-0.64%
O=C(O)CCCCCCNC1c2ccccc2CCc2ccccc21 [amineptine]	-1.15%
c1cc(-c2cnn3cc(-c4ccc(OCCN5CCCCC5)cc4)cnc23)ccn1 [dorsomorphin]	2.59%
O=c1cccc2n1C[C@@H]1CNC[C@H]2C1 [cytisine]	-2.65%
CC[C@H]1CN2CCc3cc(OC)c(OC)cc3[C@@H]2C[C@@H]1C[C@H]1NCCc2cc(OC)c(OC)cc21 [emetine]	36.2% (active)
CCNC(C)CN1CCc2c(c(=O)oc3ccccc23)C1 (stereo unspecified)	-0.83%
N#C/C(=C\c1cn(-c2ccccc2)c2ccccc12)C(=O)O	-0.58%
CCOC(=O)[C@@H](N)Cc1ccc(O)c(O)c1 [etilevodopa]	2.32%
CCN(c1cc(-c2ccc(CN3CCOCC3)cc2)cc(C(=O)NCc2c(C)cc(C)[nH]c2=O)c1C)C1CCOCC1 [tazemetostat]	3.47%
CCCc1c2oc(C(=O)O)cc(=O)c2cc2c(=O)cc(C(=O)O)n(CC)c12 [nedocromil]	0.71%
CC(C)[C@H]1C(=O)N[C@@H](CCCNC(=N)N)C(=O)NCC(=O)N[C@@H](CC(=O)O)C(=O)N[C@H](Cc2ccccc2)C(=O)N1C [cilengitide]	-4.67%
O=C(CN1CCN(Cc2ccc3c(c2)OCO3)CC1)N1c2ccccc2Sc2ccccc21 [fenoverine]	4.98%
O=C(NNc1nc2cc(F)ccc2n2cccc12)c1cnccn1	0.63%

same assay, conditions: 833.33 nM; 48 h

Compound	inhibition of SARS-CoV-2 cytopathic effect
C[C@H](Cc1ccc(OCC(=O)O)cc1)NC[C@H](O)c1cccc(Cl)c1	0.59%
COc1cc2ncnc(Sc3nnc(C)s3)c2cc1OC	1.54%
C[C@H](CSC(=O)c1ccccc1)C(=O)N1C[C@@H](Sc2ccccc2)C[C@H]1C(=O)O [zofenopril-calcium]	-4.57%
Cc1ccccc1-c1cc(N2CCN(C)CC2)ncc1N(C)C(=O)C(C)(C)c1cc(C(F)(F)F)cc(C(F)(F)F)c1 [netupitant]	-1.26%
Oc1ccc(O)cc1 [hydroquinone]	1.2%
CN(C)CCN1C(=O)c2cccc3cc(NC(N)=O)cc(c23)C1=O [unbs-5162]	0.4%
CC1(COc2ccc(CC3SC(=O)NC3=O)cc2)CCCCC1 (stereo unspecified) [ciglitazone]	3.16%
CCN(Cc1ccc(Cl)nc1)/C(=C/[N+](=O)[O-])NC [nitenpyram]	-1.84%
N=C(N)N/N=C/c1c(Cl)cccc1Cl [guanaben-acetate]	-2.55%
CO[C@@H]1[C@H](O)[C@@H](CO)O[C@H]1n1cnc2c(NC3CCCCC3)ncnc21	1.46%
CN1CCC(=C2c3ccccc3CC(=O)c3sccc32)CC1 [ketotifen]	1.27%
CCOC(=O)C1=C[C@@H](OC(CC)CC)[C@H](NC(C)=O)[C@@H](N)C1 [oseltamivir-phosphate]	-6.18%
CCCc1nc(C(C)(C)O)c(C(=O)O)n1Cc1ccc(-c2ccccc2-c2nnn[nH]2)cc1 [olmesartan]	0.82%
O=C1CS[C@@H](c2ccccc2Cl)c2cc(Cl)ccc2N1 (racemic)	5.44%
COc1cc(/C=C(\C#N)C(N)=O)cc(CSc2nc3ccccc3s2)c1O [tyrphostin-AG-825]	-0.02%
COc1cc(C(=O)N2CCC(N3CCN(C)CC3)CC2)ccc1Nc1ncc2c(n1)N(C)c1ccccc1C(=O)N2C	1.89%
O=C1NC(=O)[C@@]2(CCOc3ccc(F)cc32)N1 [sorbinil]	-0.6%
OCCCNc1cc(-c2ccnc(Nc3cccc(Cl)c3)n2)ccn1	-16.6%
CN1CCC(CNc2ccc3ncc(-c4cccc(OC(F)(F)F)c4)n3n2)CC1	-0.97%

Compound	inhibition of SARS-CoV-2 cytopathic effect
CC1CCC(NC(=O)N(CCCl)N=O)CC1 (stereo unspecified) [semustine]	-1.54%
O=C(NC1CCC1)c1ccc(C#Cc2cccc(F)c2)nc1	-1.49%
O=C(/C=C/c1ccc2c(c1)OCO2)N1CCCCC1 [ilepcimide]	-1.12%
COCC(=O)O[C@]1(CCN(C)CCCc2nc3ccccc3[nH]2)CCc2cc(F)ccc2[C@@H]1C(C)C [mibefradil]	-0.56%
CC[N+](C)(CC)CCOC(=O)C(O)(c1ccccc1)C1CCCCC1 (stereo unspecified) [oxyphenonium]	0.58%
CN1Cc2ccccc2[C@@H]2c3cccc4[nH]cc(c34)C[C@H]21	0.95%
Cc1ccc(C[N+](C)(C)C)o1 [5-methylfurmethiodide]	-0.84%
O=C(O)CCCCCCNC1c2ccccc2CCc2ccccc21 [amineptine]	-1.42%
c1cc(-c2cnn3cc(-c4ccc(OCCN5CCCCC5)cc4)cnc23)ccn1 [dorsomorphin]	-0.64%
O=c1cccc2n1C[C@@H]1CNC[C@H]2C1 [cytisine]	-1.32%
CC[C@H]1CN2CCc3cc(OC)c(OC)cc3[C@@H]2C[C@@H]1C[C@H]1NCCc2cc(OC)c(OC)cc21 [emetine]	11.6%
CCNC(C)CN1CCc2c(c(=O)oc3ccccc23)C1 (stereo unspecified)	-0.78%
N#C/C(=C\c1cn(-c2ccccc2)c2ccccc12)C(=O)O	1.6%
CCOC(=O)[C@@H](N)Cc1ccc(O)c(O)c1 [etilevodopa]	0.72%
CCN(c1cc(-c2ccc(CN3CCOCC3)cc2)cc(C(=O)NCc2c(C)cc(C)[nH]c2=O)c1C)C1CCOCC1 [tazemetostat]	0.53%
CCCc1c2oc(C(=O)O)cc(=O)c2cc2c(=O)cc(C(=O)O)n(CC)c12 [nedocromil]	1.06%
CC(C)[C@H]1C(=O)N[C@@H](CCCNC(=N)N)C(=O)NCC(=O)N[C@@H](CC(=O)O)C(=O)N[C@H](Cc2ccccc2)C(=O)N1C [cilengitide]	-11.1%
O=C(CN1CCN(Cc2ccc3c(c2)OCO3)CC1)N1c2ccccc2Sc2ccccc21 [fenoverine]	-0.47%
O=C(NNc1nc2cc(F)ccc2n2cccc12)c1cnccn1	0.71%
